Active and inactive are the calls of the source. How the source made its calls: active means hit-call score of the fitted dose curve at least 0.9, where 1 is the maximum; inactive means score below 0.9.
These molecules were tested on Monocyte Chemoattractant Protein-1 (MCP1), CCL2 (gene 6347) (assay: BSK_LPS_MCP1: BioMAP Diversity Plus: LPS Assay for Monocyte Chemoattractant Protein-1 (MCP1) Biomarker Activity (AID 2283081;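 on AC50: co-culture stimulated with LPS; secreted MCP-1 protein quantified by ELISA in culture supernatant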)). Conditions: primary human HUVEC with PBMC; actives raise or lower the signal.
Summary of the method: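 HUVEC plus PBMC co-culture (human primary cells, LPS system) exposed to test chemical for 24 h; MCP-1 measured by ELISA. Bidirectional curve fitting against DMSO baseline; parallel SRB total-protein staining flags overt cytotoxicity.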

SMILES | outcome | AC50
O=C(Oc1ccc(Br)cc1)N1CCN2CCC1CC2 | inactive | –
ClC1=C(Cl)[C@]2(Cl)[C@H]3[C@H]([C@@H]4C=C[C@H]3C4)[C@@]1(Cl)C2(Cl)Cl | – | 36.8 µM (active)
CCCCCCCCCCCCCN1CC(C)OC(C)C1 (stereo not drawn) | inactive | –
CN(C)c1ccc(C(=O)c2ccc(N(C)C)cc2)cc1 | inactive | –
Cc1ccc([N+](=O)[O-])cc1 | inactive | –
CN(C)[C@@H]1C(=O)C(C(N)=O)=C(O)[C@@]2(O)C(=O)C3=C(O)c4c(O)cccc4[C@@](C)(O)[C@H]3C[C@@H]12 | inactive | –
C[C@]12C=CC3=C4CCC(=O)C=C4CC[C@H]3[C@@H]1CC[C@@H]2O | inactive | –
O=[N+]([O-])C(Br)(CO)CO | – | 25.9 µM (active)
O=Cc1ccco1 | inactive | –
c1ccc(N=Nc2ccccc2)cc1 | inactive | –
Cn1cc(-c2ccccc2)c(=O)c(-c2cccc(C(F)(F)F)c2)c1 | inactive | –
CCOc1cccc(C2(N3CCN(c4ccccc4)CC3)CCC(C)CC2)c1 (stereo not drawn) | inactive | –
[O-][Cl+]O | inactive | –
CCN(CC)N=O | inactive | –
CCCSC(=O)N(CCC)CCC | inactive | –
CC(C)(O)c1cnn2c(-c3ccc(F)c(-c4c(F)cccc4C#N)c3)cnc2n1 | inactive | –
c1ccc(NNc2ccccc2)cc1 | inactive | –
Clc1ccc(Cl)c(Cl)c1 | inactive | –
CC(C)COC(=O)c1ccccc1C(=O)OCC(C)C | inactive | –
CN(C)C(=O)Nc1ccc(Cl)cc1 | inactive | –
[As]#[In] | inactive | –
COP(=S)(OC)SCN1C(=O)c2ccccc2C1=O | inactive | –
N#CC(Br)(Br)C(N)=O | inactive | –
